# Assay results: PubChem BioAssay AID1347043 (National Center for Advancing Translational Sciences (NCATS), 2019)
# Among all 76,000 compounds or so, about 1,900 (2.5%) were called active. Entries that show only a call come without a potency. Roughly 5% stayed inconclusive and do not appear here. Calls follow the shape of the dose curve; as a rule, active = well fitted inhibition curve with a large enough effect; inconclusive = small, poorly fitted or top-dose-only effect; inactive = flat fitted curve, though single readings scatter. This excerpt belongs to a sample that is enriched for actives.
# Biological target: Luciferin 4-monooxygenase (Photinus pyralis) (UniProt P08659)
# Sequence (P08659 whole entry, looked up): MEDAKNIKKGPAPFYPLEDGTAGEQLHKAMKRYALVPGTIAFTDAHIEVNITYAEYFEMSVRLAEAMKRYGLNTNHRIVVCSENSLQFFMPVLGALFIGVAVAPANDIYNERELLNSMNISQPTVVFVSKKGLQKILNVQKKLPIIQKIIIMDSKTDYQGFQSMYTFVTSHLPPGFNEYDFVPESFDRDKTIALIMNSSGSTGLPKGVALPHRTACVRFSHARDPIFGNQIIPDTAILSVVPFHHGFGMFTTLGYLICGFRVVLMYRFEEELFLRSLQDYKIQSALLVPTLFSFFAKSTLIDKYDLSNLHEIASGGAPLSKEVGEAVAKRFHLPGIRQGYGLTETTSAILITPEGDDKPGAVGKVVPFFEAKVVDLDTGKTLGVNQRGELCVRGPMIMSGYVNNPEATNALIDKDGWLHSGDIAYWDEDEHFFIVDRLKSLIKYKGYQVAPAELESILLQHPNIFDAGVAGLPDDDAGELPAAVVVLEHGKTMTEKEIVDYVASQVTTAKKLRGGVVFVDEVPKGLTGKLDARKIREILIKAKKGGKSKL
# Assay: Firefly luciferase inhibition profiling of diverse chemical library using quantitative high-throughput screening; also: nearly all actives have a fitted effect of over 65% in size
# Settings: purified P. pyralis luciferase, luminescence, biochemical; series mostly up to 115 µM
# Procedure, shortened: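 FLuc 10nM, D-luciferin 10uM, ATP 10uM, Mg acetate 10mM, Tris acetate pH 7.5, Tween/BSA; cpd qHTS; enzyme added last; CCD luminescence.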
# Potency is read from the fitted curve at half-maximal effect.
row,Structure (SMILES),Potency
1,Cc1ccc(NC(=O)Cn2cccc2-c2nc(-c3ccc4c(c3)OCO4)no2)cc1Cl,inactive
2,COc1ccc(CNC(=O)c2ccc3c(c2)N(C)C2CCCCN2C3=O)c(OC)c1 (stereo unspecified),inactive
3,COCCCN(CCC(=O)N1CCC(C)CC1)C(=O)c1cc(C)oc1C,inactive
4,Cc1noc(-c2cccc(OC3CN(C(=O)NCCc4ccccc4)C3)c2)n1,inactive
5,COc1ccc(C2Cn3cnc(C(=O)N4CCC(C(=O)NCc5cccc(F)c5)CC4)c3CO2)cc1 (stereo unspecified),inactive
6,Cc1ccc(S(=O)(=O)Nc2ccc(C)n(CC(=O)NCc3cccc(F)c3)c2=O)cc1,inactive
7,Cc1ccc(C2Cn3nnc(C(=O)N4CCC(C(=O)Nc5ccc(Cl)cc5)CC4)c3CO2)cc1 (stereo unspecified),15.8 µM (active)
8,CCC1(N2CCN(C(=O)c3ccc(N(C)C)cc3)CC2)CCN(S(C)(=O)=O)C1 (stereo unspecified),inactive
9,CCn1cnnc1CC1CCN(C(=O)C2CCN(Cc3nc(-c4cccc(C)c4)oc3C)CC2)CC1,inactive
10,Cc1cccc(-c2noc([C@@H]3Cc4nc[nH]c4CN3C(=O)Nc3ccccc3)n2)c1,50.1 µM (active)
11,O=C([C@@H]1C[C@H](Oc2ccccc2)CN1C(=O)CN1CCCCCC1)N1CCCC1,inactive
12,CCN1CCN(C(=O)C23CCCC=C2N(C2CCCC2)C(=O)CC3)CC1 (stereo unspecified),39.8 µM (active)
13,O=C(c1cc(-c2ccccc2)n[nH]1)N1CC2CC(C1)[C@H]1CCCC(=O)N1C2 (stereo partly specified),inactive
14,C=CCN1C(=O)[C@@H]2C[C@@H](NC(=O)c3ccncc3)CCN2C1=O,inactive
15,CCCCc1nc2cc(C(=O)N3CCCC3c3cc(C(C)C)on3)ccc2o1 (stereo unspecified),inactive
16,CCn1c(CN(C)C)nnc1C1CCN(Cc2ccc(-n3ccnc3)cc2)CC1,inactive
17,Cc1ccc(S(=O)(=O)N2CCC(CCC(=O)NCc3ccccc3)CC2)cc1,inactive
18,COc1ccc(C2Cn3cnc(C(=O)N4CCC(C(=O)NC5CCCC5)CC4)c3CO2)cc1 (stereo unspecified),inactive
19,CC(C)CCN1C(=O)CC[C@]2(C(=O)N3CCN(C)CC3)CCCC[C@@H]12,inactive
20,O=C(Nc1ccccc1)N1CCC2(CC1)CC(Cc1ccccc1)=NO2,inactive
21,CCOC(=O)C1CCN(C(=O)c2ccc(-c3ccc(N4CCCCCC4)nc3)cc2)CC1,inactive

row,Structure (SMILES),Potency
1,Cc1ccc(C(=O)N[C@H]2CO[C@H]3[C@@H]2OC[C@@H]3n2nnnc2Oc2ccc(-n3ccnc3)cc2)cc1,inactive
2,Cc1cn2nc(C(=O)NCc3ccc(F)cc3)cc2c(N2CCCC2)n1,inactive
3,CC(C)CCN1C(=O)CC[C@]2(C(=O)N3CCN(CC(C)C)CC3)CCCC[C@@H]12,inactive
4,CN(C)c1ccc(C(=O)N2CCN(C(=O)c3nnn4c3COC(c3ccc(Cl)cc3)C4)CC2)cc1 (stereo unspecified),inactive
5,c1cc(N2CCOCC2)ccc1-c1cc(-c2cn[nH]c2)c2cncn2c1,22.4 µM (active)
6,CN(C)CCN(C)c1ccc(-c2nc(-c3ccccc3F)no2)cn1,15.8 µM (active)
7,COc1ccc(-c2noc(-c3cccn3CC(=O)Nc3ccccc3)n2)cc1F,inactive
8,CC(=O)N1CCC(C(=O)NCC2CCN(c3cc(-c4ccc(C)cc4)[nH]n3)CC2)CC1,inactive
9,CC(=O)Nc1ccc(CN2CCCC3(CC(c4cccc(C(F)(F)F)c4)=NO3)C2)cc1 (stereo unspecified),inactive
10,Fc1ccc(Nc2nc(-c3ccccc3F)no2)cc1,2.82 µM (active)
11,Cc1ccc(CN2CC[C@@](C)(O)[C@H](N3CCCC3)C2)s1,inactive
12,Cc1cc(NC(=O)c2ccc3c(c2)N(C)C2CCCCCN2C3=O)ccc1F (stereo unspecified),17.8 µM (active)
13,CCN1c2cc(C(=O)Nc3ccc(F)c(C)c3)ccc2C(=O)N2CCCCC21 (stereo unspecified),inactive
14,Cn1cccc1C(=O)NC1CCN(c2cc(-c3ccccc3)[nH]n2)CC1,inactive
15,Cc1cccnc1NC(=O)C1c2ccccc2C(=O)N(C2CCCC2)C12CCCC2 (stereo unspecified),inactive
16,O=[S+]([O-])(Nc1ccccc1)c1ccc2c(c1)OCCN(CC1CC1)C2,inactive
17,CCC(CC)C(=O)N1CCC(N2CCCC(C(=O)NCc3ccccc3)C2)CC1 (stereo unspecified),inactive
18,CCCN1C(=O)Cc2cc(C(=O)NC3CC3)ccc21,inactive
19,CN(CCc1cn[nH]c1)c1ccc(-c2nc(-c3ccccc3F)no2)cn1,0.631 µM (active)
20,Cn1cccc1CN1CCC(N2CCC[S+]2(=O)[O-])CC1,inactive
21,COCCNC(=O)CCc1c(C)nn(-c2ccccc2)c1Oc1ccccc1F,inactive

row,Structure (SMILES),Potency
1,COc1ccc(-c2cc(N3CCCC(NC(=O)c4ccsc4)C3)n[nH]2)cc1 (stereo unspecified),14.1 µM (active)
2,COc1ccc2[nH]c(C[C@@H]3C[C@@H](C(C)C)[C@H](CNC4CCN(C)CC4)C=C3C)nc2n1,inactive
3,CNC(=O)[C@@H]1CN(C(=O)c2n[nH]c3ccccc23)C[C@H]1c1n[nH]c(C)n1,inactive
4,O=C(NC1CCN(c2cc(-c3ccc(Cl)cc3)[nH]n2)C1)c1c[nH]c2ccccc12 (stereo unspecified),inactive
5,CC1(c2noc(C3CCOCC3)n2)CCN(Cc2ccc(OCC(N)=O)cc2)CC1,inactive
6,CCOc1ccccc1-c1noc(-c2nnn3c2COC(c2ccc(Cl)cc2)C3)n1 (stereo unspecified),inactive
7,Cc1ccc(C(=O)Nc2ccc3c(N4CCCCC4)ncnc3c2)s1,22.4 µM (active)
8,O=C(NC1CCN(c2cc(-c3ccc(F)cc3)[nH]n2)C1)c1cc2ccccc2[nH]1 (stereo unspecified),6.31 µM (active)
9,CC(=O)N1CCC(Cc2ccc(C(=O)NC3CC3)cc2)CC1,inactive
10,Cc1ccc(C2Cn3nnc(C(=O)N4CCN(C(=O)COc5cccc(C)c5)CC4)c3CO2)cc1 (stereo unspecified),inactive
11,O=C(NCc1cccs1)c1ccc2c(c1)OCCN(c1ccccc1)C2,inactive
12,O=C(NC1CCN(Cc2ccc(F)c(F)c2)CC1)c1ccc2nccn2c1,inactive
13,CN1N=C(C(=O)N2CCC(CCC(=O)Nc3ccc4c(c3)OCCO4)CC2)CCC1=O,inactive
14,Fc1ccc(Cc2nc3nccc(-c4ccco4)n3n2)cc1,inactive
15,O=C([C@@H]1C[C@@H](O)[C@H](O)[C@@H]2NC(=S)N(c3ccc(OC(F)(F)F)cc3)[C@@H]21)N1CCCCC1,14.1 µM (active)
16,COc1cccc(-c2nc3ccc(-c4ccc5c(c4)OCO5)cc3o2)c1OC,1.12 µM (active)
17,CSc1ccc(CNC(=O)c2cc3c(N4CCCC4)nc(C)cn3n2)cc1,inactive
18,Cc1ccc(CNC(=O)N2CCN(C(=O)N3CC4CC(C3)[C@H]3CCCC(=O)N3C4)CC2)cc1 (stereo partly specified),inactive
19,CC1(NC(=O)C2CC2)CN(c2ccc(OC(F)(F)F)cc2)C1,inactive
